# Reference: the supplement of paper PMC8285479
# ± gives the standard deviation of the averaged measurements. Whole data set: some 1,900 compounds, median “normalised cell viability (NPI; 0 = phenylarsine oxide control, 1 = DMSO control)” near 1, cut for the lowest 2% near 0.039. The sample as a whole holds a higher share of the lowest values than the screen did.
# Tested on: NCI-H1944
# Assay: normalised cell viability (NPI; 0 = phenylarsine oxide control, 1 = DMSO control) (fraction of DMSO control); NCI-H1944 is a non-small cell lung cancer line; higher = more viable cells (less compound toxicity)
# Settings: 6 days
# [1] = glucocorticoid arm: hydrocortisone 2.75 uM co-treatment, compound 1 µM
# [2] = glucocorticoid arm: hydrocortisone 2.75 uM co-treatment, compound 5 µM
# [3] = glucocorticoid arm: hydrocortisone 2.75 uM pre-treated 2 days and continued, compound 1 µM
# [4] = glucocorticoid arm: hydrocortisone 2.75 uM pre-treated 2 days and continued, compound 5 µM
# [5] = glucocorticoid arm: vehicle, compound 1 µM
# [6] = glucocorticoid arm: vehicle, compound 5 µM
# 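Note: CTB read-out in 384-well plates, triplicate wells, NPI normalised per plate against 1 µM phenylarsine oxide (0) and 0.1% DMSO (1) controls.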
smiles,measurement,setting,value
CC(NC(=O)Cc1cc(F)cc(F)c1)C(=O)NC1C(=O)N(C)c2ccccc2-c2ccccc21 (stereo not drawn),normalised cell viability,[1],0.977 ± 0.0072
same,normalised cell viability,[2],0.998 ± 0.0035
same,normalised cell viability,[3],0.983 ± 0.015
same,normalised cell viability,[4],0.999 ± 0.019
same,normalised cell viability,[5],0.9847 ± 0.0057
same,normalised cell viability,[6],0.9813 ± 0.007
COc1cc(=O)n(C)c2c(OCC(O)C(C)(C)O)cccc12 (stereo not drawn) [Foliosidine],normalised cell viability,[1],1.005 ± 0.0081
same,normalised cell viability,[2],0.99 ± 0.01
same,normalised cell viability,[3],0.9877 ± 0.0067
same,normalised cell viability,[4],0.981 ± 0.012
same,normalised cell viability,[5],0.998 ± 0.011
same,normalised cell viability,[6],0.9963 ± 0.0021
CC(C)(C)OC(=O)Nc1ccc(-c2cc(C(=O)NCCCCCCC(=O)NO)no2)cc1,normalised cell viability,[1],0.9572 ± 0.0081
same,normalised cell viability,[2],0.244 ± 0.23
same,normalised cell viability,[3],0.991 ± 0.025
same,normalised cell viability,[4],0.677 ± 0.31
same,normalised cell viability,[5],0.806 ± 0.15
same,normalised cell viability,[6],0.0189 ± 0.02
"O=C(CCCCCCC(=O)Nc1ccccc1)NO [Vorinostat (SAHA, MK0683)]",normalised cell viability,[1],0.94 ± 0.017
same,normalised cell viability,[2],0.585 ± 0.025
same,normalised cell viability,[3],0.959 ± 0.0017
same,normalised cell viability,[4],0.955 ± 0.048
same,normalised cell viability,[5],1.003 ± 0.0058
same,normalised cell viability,[6],0.0617 ± 0.0036
O=C(CCCCCCC(=O)Nc1ccccc1)NO [Vorinostat; SAHA],normalised cell viability,[1],0.928 ± 0.018
same,normalised cell viability,[2],1.04 ± 0.04
same,normalised cell viability,[3],0.95 ± 0.0036
same,normalised cell viability,[4],1.02
same,normalised cell viability,[5],0.995 ± 0.015
same,normalised cell viability,[6],0.9983 ± 0.0029
O=C(CCCCCCC(=O)Nc1ccccc1)NO,normalised cell viability,[1],0.959 ± 0.016
same,normalised cell viability,[2],0.569 ± 0.04
same,normalised cell viability,[3],0.978 ± 0.013
same,normalised cell viability,[4],0.912 ± 0.015
same,normalised cell viability,[5],0.969 ± 0.011
same,normalised cell viability,[6],0.075 ± 0.0018
N=C(N)NCCC[C@H](N)C(=O)O [L-Arginine],normalised cell viability,[1],1 ± 0.018
same,normalised cell viability,[2],0.997 ± 0.0027
same,normalised cell viability,[3],0.994 ± 0.0066
same,normalised cell viability,[4],1 ± 0.011
same,normalised cell viability,[5],0.986 ± 0.0085
same,normalised cell viability,[6],1.001 ± 0.0081
CC1(C)CNc2cc(NC(=O)c3cccnc3NCc3ccncc3)ccc21 [Motesanib Diphosphate],normalised cell viability,[1],1.02 ± 0.011
same,normalised cell viability,[2],1 ± 0.031
same,normalised cell viability,[3],1 ± 0.012
same,normalised cell viability,[4],0.992 ± 0.026
same,normalised cell viability,[5],1.001 ± 0.0076
same,normalised cell viability,[6],1.002 ± 0.0076
O=C1NC(=O)C(=Cc2ccc(-c3ccc(F)cc3)o2)S1 (stereo in doubt),normalised cell viability,[1],1 ± 0.018
same,normalised cell viability,[2],1 ± 0.014
same,normalised cell viability,[3],0.996 ± 0.013
same,normalised cell viability,[4],1.01
same,normalised cell viability,[5],0.991 ± 0.0027
same,normalised cell viability,[6],0.9913 ± 0.0083
O=c1[nH]c(=O)n([C@H]2C[C@H](O)[C@@H](CO)O2)cc1/C=C/Br [(E)-5-(2-Bromovinyl)-2'-deoxyuridine],normalised cell viability,[1],1.013 ± 0.0058
same,normalised cell viability,[2],1.01 ± 0.01
same,normalised cell viability,[3],1.003 ± 0.0061
same,normalised cell viability,[4],1.015 ± 0.0071
same,normalised cell viability,[5],0.9783 ± 0.0055
same,normalised cell viability,[6],0.9897 ± 0.0049
C[C@@H](NC(=O)/C(C#N)=C/c1ccc(O)c(O)c1)c1ccccc1 [Tyrphostin AG 527],normalised cell viability,[1],1.013 ± 0.0058
same,normalised cell viability,[2],0.9963 ± 0.0038
same,normalised cell viability,[3],0.879 ± 0.22
same,normalised cell viability,[4],0.999 ± 0.011
same,normalised cell viability,[5],1.003 ± 0.0058
same,normalised cell viability,[6],1.003 ± 0.0061
CCC[C@H](NC(=O)/C(C#N)=C/c1cccc(Br)n1)c1ccccc1,normalised cell viability,[1],1.017 ± 0.0058
same,normalised cell viability,[2],0.726 ± 0.1
same,normalised cell viability,[3],1.02 ± 0.01
same,normalised cell viability,[4],1.09 ± 0.025
same,normalised cell viability,[5],0.996 ± 0.0046
same,normalised cell viability,[6],0.339 ± 0.026
C[C@H](NC(=O)/C(C#N)=C/c1cccc(Br)n1)c1ccccc1,normalised cell viability,[1],1.01 ± 0.012
same,normalised cell viability,[2],1.06 ± 0.032
same,normalised cell viability,[3],1.02 ± 0.017
same,normalised cell viability,[4],1.048 ± 0.0075
same,normalised cell viability,[5],0.9985 ± 0.0098
same,normalised cell viability,[6],0.0147 ± 0.011
